# Results filed as inconclusive are left out. Values without a mark were called inactive. The call rests on the fitted dose curve; in most records, active means well fitted inhibition curve with a large enough effect; inconclusive means small, poorly fitted or top-dose-only effect; inactive means flat fitted curve, though single readings scatter. Where a SMILES comes first, the peptide text is derived from it. Bridges are numbered along the chain shown (N, C = ends). [ ]: non-standard residue; d: D form. The star is where a group is joined. X1 = CC[C@@H](C)[C@@H](N)C1=N[C@H](C(=O)*)CS1; d(aIle) = CC[C@H](C)[C@@H](N)C(=O)O; dOrn = NCCC[C@@H](N)C(=O)O
# Test: Drug repurposing screens with cells derived from glioblastoma tumor samples (AID 1345199); further: nearly all actives have a fitted effect of over 40% in size
# Conditions: GBM patient neurospheres viability, ATP luminescence, 48 h; at 46 µM (top of the series); tumour line A
# Method in brief: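 Four patient lines of CD133+ GBM neurospheres were screened at several concentrations; hits were retested in those lines plus three slower-growing GBM lines, using 48-hour treatment and ATP-based viability.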
# On the % scale 0 is the no-effect control and ±100 the full control effect.
row,Compound,"activity, negative = cell killing [%]"
1,CC(C)(C)c1ccc2c(S(=O)(=O)O)c(C(C)(C)C)ccc2c1,-27.1
2,CC[C@@H](C)[C@@H](N)C1=N[C@H](C(=O)N[C@@H](CC(C)C)C(=O)N[C@@H](CCC(=O)O)C(=O)N[C@@H](C(=O)N[C@@H]2CCCCNC(=O)[C@@H](CC(N)=O)NC(=O)[C@@H](CC(=O)O)NC(=O)[C@@H](Cc3cnc[nH]3)NC(=O)[C@@H](Cc3ccccc3)NC(=O)[C@@H]([C@H](C)CC)NC(=O)[C@@H](CCCN)NC2=O)[C@@H](C)CC)CS1 (X1-LE[d(aIle)][dK][dOrn][dI][dF][dH][dD][dN]; lactam 4-C),-25
3,CO[C@H]1C[C@@H]2CC[C@@H](C)[C@@](O)(O2)C(=O)C(=O)N2CCCC[C@H]2C(=O)O[C@H]([C@H](C)C[C@@H]2CC[C@@H](OC(=O)C(C)(CO)CO)[C@H](OC)C2)CC(=O)[C@H](C)/C=C(\C)[C@@H](O)[C@@H](OC)C(=O)[C@H](C)C[C@H](C)/C=C/C=C/C=C/1C,-25.2

# Same assay, conditions: GBM patient neurospheres viability, ATP luminescence, 48 h; at 46.1 µM (top of the series); tumour line C
row,Compound,"activity, negative = cell killing [%]"
1,O=C(Nc1ccc(O)cc1)c1ccccc1O,-27.7
2,COc1ccc(C[C@H](C)NC[C@@H](O)c2ccc(O)c(NC=O)c2)cc1,-28.7
3,O=C(OCc1ccccc1)c1ccc(O)cc1,10.4
4,CC(C)(C)c1ccc2c(S(=O)(=O)O)c(C(C)(C)C)ccc2c1,-16.6
5,C=C1[C@H](CO)[C@@H](O)C[C@@H]1n1cnc2c(=O)[nH]c(N)nc21,-24
6,COc1cc(C)c(/C=C/C(C)=C/C=C/C(C)=C/C(=O)O)c(C)c1C,-9.52
7,CC[C@@H](C)[C@@H](N)C1=N[C@H](C(=O)N[C@@H](CC(C)C)C(=O)N[C@@H](CCC(=O)O)C(=O)N[C@@H](C(=O)N[C@@H]2CCCCNC(=O)[C@@H](CC(N)=O)NC(=O)[C@@H](CC(=O)O)NC(=O)[C@@H](Cc3cnc[nH]3)NC(=O)[C@@H](Cc3ccccc3)NC(=O)[C@@H]([C@H](C)CC)NC(=O)[C@@H](CCCN)NC2=O)[C@@H](C)CC)CS1 (X1-LE[d(aIle)][dK][dOrn][dI][dF][dH][dD][dN]; lactam 4-C),23.1
8,N[C@@H](Cc1cc(I)c(Oc2ccc(O)c(I)c2)c(I)c1)C(=O)O,-18.1
9,CCN(CC)CCOCCOC(=O)C(CC)(CC)c1ccccc1,-23.4
10,Cc1c(N)nc([C@H](CC(N)=O)NC[C@H](N)C(N)=O)nc1C(=O)N[C@H](C(=O)N[C@H](C)[C@@H](O)[C@H](C)C(=O)N[C@H](C(=O)NCCc1nc(-c2nc(C(=O)NCCCCN=C(N)N)cs2)cs1)[C@@H](C)O)[C@@H](O[C@@H]1O[C@@H](CO)[C@@H](O)[C@H](O)[C@@H]1O[C@H]1O[C@H](CO)[C@@H](O)[C@H](OC(N)=O)[C@@H]1O)c1cnc[nH]1,-15.4
11,Nc1nc(NC2CC2)c2ncn([C@@H]3C=C[C@@H](CO)C3)c2n1,-22.1
12,CO[C@H]1C[C@@H]2CC[C@@H](C)[C@@](O)(O2)C(=O)C(=O)N2CCCC[C@H]2C(=O)O[C@H]([C@H](C)C[C@@H]2CC[C@@H](OC(=O)C(C)(CO)CO)[C@H](OC)C2)CC(=O)[C@H](C)/C=C(\C)[C@@H](O)[C@@H](OC)C(=O)[C@H](C)C[C@H](C)/C=C/C=C/C=C/1C,-22.5
13,C/C(=C\C(=O)OCCCCCCCCC(=O)O)C[C@@H]1OC[C@H](C[C@@H]2O[C@H]2[C@@H](C)[C@H](C)O)[C@@H](O)[C@H]1O,-21.4
14,CN(C)CCOc1ccc(/C(=C(/CCCl)c2ccccc2)c2ccccc2)cc1,-18.9
15,CCCCC(=O)O[C@H]1CC[C@H]2[C@@H]3CCc4cc(O)ccc4[C@H]3CC[C@]12C,8.7
16,C=C1CC[C@H](O)CC1=C/C=C1\CCC[C@]2(C)[C@@H]([C@H](C)/C=C/[C@H](C)C(C)C)CC[C@@H]12,6.83
17,O=C1c2ccccc2C(=O)c2c1ccc(O)c2O,-2.45
18,C[C@]12CC[C@@H]3c4ccc(OC(=O)c5ccccc5)cc4CC[C@H]3[C@@H]1CC[C@@H]2O,-17.8
19,CC1CC(OC(=O)C(O)c2ccccc2)CC(C)(C)C1 (configuration not stated),-12.1

# — PubChem BioAssay (NCATS)
